# Results taken from PubChem BioAssay.
# Values joined by “and” are separate entries in the source; they are usually repeats but may differ in a detail not shown here. Equal entries are not always repeated. Active and inactive are the calls of the source. Rule as the data show it, unless noted: active = inhibition above about 80%; inactive = the rest.
# Experiments:
# [1] = galactose survival enhancers in mitochondrial complex I cybrids – cell-based, galactose medium, ATP luminescence, primary screen (AID 1645843;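 active = z-score of at least 1.8 in each of two replicates, scored against plate mean and spread of sample wells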;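 also: positive z means more ATP and so rescue of galactose-driven cybrid death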); conditions: complex I mutant cybrid cells, 72 h, stronger effect = higher value
# F380Y = assay: BK channel mutant inhibitors and activators – cell-based, U2OS BacMam, thallium flux, beta subunits, selectivity assay, profiling panel (AID 1259406;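 active = thallium flux through the channel raised or lowered by more than 3 SD from vehicle-only wells, actives on both sides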;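 also: initial slope of Thallos dye fluorescence rise after thallium is added; log ratio against the mean of 0.3% DMSO vehicle wells on the same plate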); conditions: U2OS BacMam BK variants, at 30 µM
# F380Y/beta1 = assay: as above; conditions: U2OS BacMam BK variants, at 30 µM
# [2] = biological target: NAD(+) hydrolase SARM1 (Homo sapiens) (UniProt Q6SZW1); assay: blocking NAD cleavage by SARM1 SAM-TIR – cell lysate, NAD-Glo luminescence (AID 1508614;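 active = compound whose remaining NAD level is above about 45 nM, limit read from the data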;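 also: higher remaining NAD means stronger inhibition of SARM1 NADase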); conditions: SAM-TIR HEK293T lysate NADase, at 1 µM, stronger effect = higher value
# Chain of NAD(+) hydrolase SARM1 (Homo sapiens) (Q6SZW1 whole entry, looked up): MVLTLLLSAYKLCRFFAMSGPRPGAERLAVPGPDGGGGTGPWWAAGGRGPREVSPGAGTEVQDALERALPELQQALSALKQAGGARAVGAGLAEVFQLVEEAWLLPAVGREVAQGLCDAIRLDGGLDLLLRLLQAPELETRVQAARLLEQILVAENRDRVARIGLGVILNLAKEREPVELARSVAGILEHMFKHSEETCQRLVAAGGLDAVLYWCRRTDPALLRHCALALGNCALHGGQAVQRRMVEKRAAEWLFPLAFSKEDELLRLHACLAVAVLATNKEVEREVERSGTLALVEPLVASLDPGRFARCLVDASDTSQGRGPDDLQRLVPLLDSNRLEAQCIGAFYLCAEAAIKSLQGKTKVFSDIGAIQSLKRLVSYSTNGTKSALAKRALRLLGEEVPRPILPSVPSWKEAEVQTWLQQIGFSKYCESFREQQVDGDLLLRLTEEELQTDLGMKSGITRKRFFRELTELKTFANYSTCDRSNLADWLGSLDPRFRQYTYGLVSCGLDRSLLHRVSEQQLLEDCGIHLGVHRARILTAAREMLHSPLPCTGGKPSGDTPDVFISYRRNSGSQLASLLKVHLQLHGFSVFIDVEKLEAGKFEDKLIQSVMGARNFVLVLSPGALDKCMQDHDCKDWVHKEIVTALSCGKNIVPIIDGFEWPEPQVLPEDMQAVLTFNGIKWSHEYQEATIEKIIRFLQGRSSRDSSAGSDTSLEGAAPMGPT
# [3] = growth inhibition, single agent or in combination, cell-based, chromothripsis tumors, cisplatin or BGB combos (AID 1671449); conditions: LFS_MB_P medulloblastoma cells;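 also: cells exposed for 96 hours; 0% = vehicle DMSO and 100% = killing by high DMSO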
# [4] = growth inhibition, single agent and combos, cell-based, chromothripsis tumors, cisplatin or BGB combos (AID 1671450); conditions: HDN33 neuroblastoma cells, stronger effect = higher value;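 also: cells exposed to compound for four days; 0% = vehicle DMSO and 100% = cell killing by high DMSO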
# [5] = growth inhibition, single agents and combos, ICB984, cell-based, cisplatin or BGB combos, synergistic combos for chromothripsis tumors (AID 1671451; call rule not given here;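 also: cells exposed for 96 hours before readout; 0% = vehicle DMSO and 100% = killing by high DMSO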); conditions: ICB984 medulloblastoma cells, drug combinations, stronger effect = higher value
# [6] = growth inhibition, single agents and combos, LFS_MB_1R, cell-based, cisplatin or BGB combos, synergistic combos for chromothripsis tumors (AID 1671452); conditions: LFS_MB_1R medulloblastoma cells, stronger effect = higher value;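 also: cells exposed for 96 hours before readout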
# [7] = growth inhibition, single agents and combos, HTB85, cell-based, BGB or cisplatin IC20 combos, synergistic combos for chromothripsis tumors (AID 1671453); conditions: HTB85 osteosarcoma cells, drug combinations, stronger effect = higher value;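 also: cells exposed for 96 hours before readout; 0% = vehicle DMSO and 100% = high DMSO killing control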
# [8] = growth inhibition, single agents and combos, CRL2098, cell-based, BGB or cisplatin IC20 combos, synergistic combos for chromothripsis tumors (AID 1671454); conditions: CRL2098 osteosarcoma cells, drug combinations, stronger effect = higher value;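 also: cells exposed for 96 h before readout; 0% = vehicle DMSO and 100% = killing by high DMSO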
# [9] = growth inhibition, single agents and combos, HD-MB03, cell-based, BGB or cisplatin IC20 combos, synergistic combos for chromothripsis tumors (AID 1671455; in the data active = inhibition above about 83%;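 also: 0% = vehicle DMSO and 100% = high DMSO as cytotoxic control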); conditions: HD-MB03 medulloblastoma cells, stronger effect = higher value
# [10] = growth inhibition, single agents and combos, UWB1.289, cell-based, BGB or cisplatin combos, synergistic combos for chromothripsis tumors (AID 1671456); conditions: UWB1.289 ovarian carcinoma cells, stronger effect = higher value;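 also: cells exposed to compound for four days; 0% = vehicle DMSO and 100% = killing by high DMSO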
# [11] = growth inhibition, single agents and combos, LFS_MB_2R, cell-based, cisplatin combos, synergistic combos for chromothripsis tumors (AID 1671457); conditions: LFS_MB_2R medulloblastoma cells, stronger effect = higher value;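 also: cells exposed to compound for four days before readout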
# [12] = growth inhibition, MDA-MB-436, cell-based, BGB or cisplatin combos, synergistic combos for chromothripsis tumors (AID 1671458; call rule not given here;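 also: cells exposed for 96 hours; 0% = vehicle DMSO and 100% = killing by high DMSO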); conditions: MDA-MB-436 breast carcinoma growth inhibition, drug combinations, stronger effect = higher value
# [13] = UWB1.289_BRCA1 ovarian cancer growth, cell-based, BGB or cisplatin combinations (AID 1671459); conditions: UWB1.289 BRCA1 ovarian carcinoma, drug combinations, stronger effect = higher value
# [14] = drug combination toxicity in non-malignant astrocytes – cell-based, BGB or cisplatin IC20 combos, cytotoxicity control for chromothriptic childhood tumor combination screen (AID 1671460); conditions: Human astrocytes, viability inhibition, drug combinations, at 0.5 µM, stronger effect = higher value;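 also: cells exposed to compounds for 96 hours before viability readout; 0% = vehicle and 100% = killing control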
# [15] = BT084 cell growth, single and combined drugs, ICGC_MB145, cisplatin and BGB IC40 combos (AID 1671461); conditions: BT084 medulloblastoma cells, drug combinations, stronger effect = higher value;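 also: cells exposed to drugs for 96 hours; 0% = vehicle DMSO and 100% = high DMSO full killing control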
# [16] = RCMB18 cell growth, single agent and combined, cisplatin and BGB IC40 combos (AID 1671462); conditions: RCMB18 medulloblastoma cells, stronger effect = higher value;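 also: cells exposed to compound for four days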
# [17] = CRL1545 cell growth, single agent and combined, cisplatin and BGB IC20 combos (AID 1671464); conditions: CRL1545 osteosarcoma cells, stronger effect = higher value;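 also: cells exposed to compound for 96 hours before readout; 0% = vehicle DMSO and 100% = high DMSO killing control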
# [18] = measured here: combination with BGB IC40, at 0.05 µM
# [19] = measured here: with BGB IC20 combination, at 0.5 µM
# [20] = measured here: with cisplatin IC20 combination, at 0.5 µM
# [21] = measured here: combination with cisplatin, at 0.5 µM
# [22] = measured here: combination with cisplatin, at 5 µM
structure (smiles),measurement,setting,value
Brc1c(NC2=NCCN2)ccc2nccnc12,z-score,[1],0.235 (inactive) and -0.385 (inactive) and -0.11 (inactive)
same,log fold change Tl+ flux,F380Y,-0.0564 (inactive)
same,log fold change Tl+ flux,F380Y/beta1,0.00839 (inactive)
Nc1[nH]c(=O)ncc1F,remaining NAD,[2],10 nM (inactive)
same,z-score,[1],0.61 (inactive)
same,inhibition,"[3]; at 0.5 µM, stronger effect = higher value",35.6% (inactive)
same,inhibition,"[3]; measured here: combination with BGB IC20, at 0.005 µM",-27.5%
same,inhibition,"[3]; measured here: combination with BGB IC40, at 0.005 µM",-28.3%
same,inhibition,[3]; [18],-22%
same,inhibition,"[3]; measured here: combination with cisplatin, at 0.5 µM, stronger effect = higher value",56.8%
same,inhibition,"[3]; measured here: combination with cisplatin, at 5 µM, stronger effect = higher value",-29.9%
same,inhibition,"[4]; BGB combo, at 5 µM",-19.9%
same,inhibition,[4]; at 0.5 µM,-18.6% (inactive)
same,inhibition,"[4]; cisplatin combo, at 5 µM",-41.9%
same,inhibition,[4]; [19],-4.48%
same,inhibition,[4]; [20],-14.6%
same,inhibition,"[4]; single agent, at 5 µM",9.06%
same,inhibition,"[5]; BGB IC20 combo, at 0.005 µM",-28.5%
same,inhibition,"[5]; BGB IC40 combo, at 0.005 µM",-43.6%
same,inhibition,"[5]; BGB IC40 combo, at 0.05 µM",-8.87%
same,inhibition,[5]; at 0.5 µM,-40.6% (inactive)
same,inhibition,"[5]; cisplatin combo, at 0.05 µM",-8.87%
same,inhibition,"[5]; cisplatin combo, at 0.5 µM",-57.1%
same,inhibition,"[5]; cisplatin combo, at 5 µM",-45.6%
same,inhibition,"[5]; measured here: 5 uM single agent, at 5 µM",-3.48%
same,inhibition,[6]; at 0.5 µM,-37.2% (inactive)
same,inhibition,[6]; [18],-0.509%
same,inhibition,[6]; [21],-34.6%
same,inhibition,[6]; [22],-0.132%
same,inhibition,[7]; at 0.5 µM,-19.7% (inactive)
same,inhibition,"[7]; measured here: with BGB IC20, at 0.5 µM",-43%
same,inhibition,"[7]; measured here: with BGB IC20, at 5 µM",-34%
same,inhibition,"[7]; measured here: with cisplatin IC20, at 0.5 µM",-6.71%
same,inhibition,"[7]; measured here: with cisplatin IC20, at 5 µM",-6.3%
same,inhibition,"[7]; single agent, at 5 µM",-19.7%
same,inhibition,[8]; at 0.5 µM,-73.3% (inactive)
same,inhibition,"[8]; measured here: combination with BGB at IC20, at 0.5 µM",-56.9%
same,inhibition,"[8]; measured here: combination with cisplatin at IC20, at 0.5 µM",-90.3%
same,inhibition,[9]; at 0.5 µM,5.78% (inactive)
same,inhibition,"[9]; measured here: combo with BGB at IC20, at 0.5 µM",2.74%
same,inhibition,"[9]; measured here: combo with cisplatin at IC20, at 0.5 µM",10.4%
same,inhibition,[10]; at 0.5 µM,-7.68% (inactive)
same,inhibition,"[10]; measured here: inhibition with BGB combination, at 0.05 µM",-29.7%
same,inhibition,"[10]; measured here: inhibition with cisplatin combination, at 0.05 µM",-21.7%
same,inhibition,[11]; at 0.5 µM,-27.6% (inactive)
same,inhibition,[11]; [21],-24.1%
same,inhibition,[11]; [22],-29.1%
same,inhibition,[12]; at 0.5 µM,-31.1% (inactive)
same,inhibition,"[12]; measured here: BGB combination, at 0.5 µM",-21.4%
same,inhibition,"[12]; measured here: BGB combination, at 5 µM",-20.1%
same,inhibition,"[12]; measured here: cisplatin combination, at 0.5 µM",-54.4%
same,inhibition,"[12]; measured here: cisplatin combination, at 5 µM",-28.4%
same,inhibition,"[13]; BGB combination, concentration series, at 5 µM",-10.1%
same,inhibition,[13]; at 0.5 µM,-22% (inactive)
same,inhibition,"[13]; cisplatin combination, concentration series, at 5 µM",-7.2%
same,inhibition,[14],-16.9% (inactive)
same,inhibition,[14]; measured here: combo with BGB IC20,-11.3%
same,inhibition,[14]; measured here: combo with cisplatin IC20,-15.3%
same,inhibition,[15]; at 0.5 µM,-18.1% (inactive)
same,inhibition,"[15]; cisplatin combination, at 0.5 µM",-7.67%
same,inhibition,"[15]; cisplatin combination, at 5 µM",-29%
same,inhibition,"[15]; measured here: BGB IC40 combination 0.05 uM, at 0.05 µM",-18.5%
same,inhibition,"[15]; single agent, at 5 µM",-35%
same,inhibition,[16]; at 0.5 µM,-4.87% (inactive)
same,inhibition,"[16]; cisplatin combo, at 5 µM",12.7%
same,inhibition,"[16]; measured here: BGB IC40 combination, at 0.05 µM",-1.76%
same,inhibition,[16]; [21],22.6%
same,inhibition,"[16]; single agent, at 5 µM",67.5%
same,inhibition,[17]; at 0.5 µM,-33% (inactive)
same,inhibition,[17]; [19],-8.11%
same,inhibition,[17]; [20],-45.4%
same,inhibition,"[17]; single agent, at 0.05 µM",-16.8%
same,inhibition,"[17]; single agent, at 5 µM",-1.42%
same,log fold change Tl+ flux,F380Y,0.0331 (inactive)
same,log fold change Tl+ flux,F380Y/beta1,0.0164 (inactive)
